Results filed as inconclusive are left out. Active and inactive are the calls of the source. How the source made its calls, unless noted: active means hit-call score of the fitted dose curve at least 0.9, where 1 is the maximum; inconclusive means response in the unintended direction; inactive means score below 0.9.
assay: UKN2_HCS_IMR90_cell_viability: Viability Assessment in the University of Konstanz (UKN) Leist Lab Neural Crest Cell Migration Assay in human induced IMR90 Pluripotent Stem Cells (UKN2) (AID 2284233; active means hit-call score of the fitted dose curve at least 0.9, where 1 is the maximum; inactive means score below 0.9;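 further: cells exposed to compound for 24 h after a 24 h migration phase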)
Procedure, shortened: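 Viability read as calcein-AM fluorescence by high-content imaging, Hoechst co-stain, 30 min. Human iPSC (IMR90) neural crest cells had migrated 24 h into stopper-defined gaps before 24 h chemical exposure. Fitted bidirectionally relative to DMSO.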

Compound	outcome	AC50
CC(C)COC(=O)c1ccccc1C(=O)OCC(C)C	inactive	–
COP(=S)(OC)SCN1C(=O)c2ccccc2C1=O	inactive	–
CCC[CH2][Sn]([Cl])([CH2]CCC)[CH2]CCC	–	0.344 µM (active)
CCCCOC(=O)c1ccccc1C(=O)OCc1ccccc1	inactive	–
CNC(=O)Oc1cccc2c1OC(C)(C)C2	inactive	–
COC(=O)Nc1nc2ccccc2[nH]1	inactive	–

assay: TAMU_HCS_1.5hr_SingleDonor1434_Cytotoxicity: Cytotoxicity Assessment using High-content Screening (HCS) Fluorescent Imaging for the Texas A&M University (TAMU) 1.5-hr Human Induced Pluripotent Stem Cell (iPSC)-derived Cardiotoxicity Assay (AID 2284234)
Procedure, shortened: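 Nuclear counts from Hoechst 33342 imaging define cytotoxicity here, with EC10 (10% cell-count loss relative to DMSO) as point of departure. iPSC cardiomyocytes received 0.2-100 uM test chemical in 0.5% DMSO for 1.5 h at 37 C.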

Compound	outcome	AC50
CC(C)(C)C(O)(CCc1ccc(Cl)cc1)Cn1cncn1 (stereo not drawn)	inactive	–
c1ccc(N=Nc2ccccc2)cc1	inactive	–
C1=Cc2cccc3cccc1c23	inactive	–
ClC1=C(Cl)C2(Cl)C3C(Cl)C=CC3C1(Cl)C2(Cl)Cl (stereo not drawn)	–	50 µM (active)
Clc1ccc(C(c2ccc(Cl)cc2)C(Cl)(Cl)Cl)cc1	–	50 µM (active)
ClC1=C(Cl)[C@]2(Cl)[C@H]3[C@H]([C@@H]4C=C[C@H]3C4)[C@@]1(Cl)C2(Cl)Cl	–	83 µM (active)
CCCCCCCCn1sccc1=O	–	7.87 µM (active)
O=P(OCCCl)(OCCCl)OCCCl	inactive	–

assay: TAMU_PeakParms_SingleDonor1434_QT: Texas A&M University (TAMU) 1.5-hr Human Induced Pluripotent Stem Cell (iPSC)-derived Cardiomyocytes Calcium (Ca+2) Flux Assay for Cardiotoxicity: QT (decay-rise ratio) (AID 2284235)
Procedure, shortened: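 Decay/rise ratio of calcium-flux fluorescence scored after 90 min exposure (37C) of donor 1434 iPSC cardiomyocytes to 0.2–100 uM (0.5% DMSO). Beat-cessation and severe-notch points removed; POD is EC05, a 5% rise over DMSO.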

Compound	AC50	outcome
CC(C)(C)C(O)(CCc1ccc(Cl)cc1)Cn1cncn1 (stereo not drawn)	18.2 µM (active)	–
C1=Cc2cccc3cccc1c23	–	inactive
ClC1=C(Cl)C2(Cl)C3C(Cl)C=CC3C1(Cl)C2(Cl)Cl (stereo not drawn)	–	inactive
Clc1ccc(C(c2ccc(Cl)cc2)C(Cl)(Cl)Cl)cc1	–	inactive
ClC1=C(Cl)[C@]2(Cl)[C@H]3[C@H]([C@@H]4C=C[C@H]3C4)[C@@]1(Cl)C2(Cl)Cl	–	inactive

assay: CCTE_Mundy_HCI_Cortical_NOG_NeuronCount: CCTE's Neurite Outgrowth Assay in rat cortical cells for Neuron Count, Mundy Lab (AID 2284236);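 further: neurons counted by imaging betaIII-tubulin and Hoechst stained cortical cells; cells exposed to compound for about 48 hours before fixation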
Protocol: CCTE_Mundy_HCI_Cortical_NOG is a multiplexed, cell-based-readout assay that uses rat primary cortical cells with measurements taken at 50.33 hours after chemical dosing in a microplate: 96-well plate.CCTE_Mundy_HCI_Cortical_NOG_NeuronCount is one of four components of the CCTE_Mundy_HCI_Cortical_NOG assay. It measures cell viability related to the number of neurons using High Content Imaging of fluorescently labelled markers.[…] Using a type of morphology reporter, loss -of-signal activity can be used to understand developmental effects.
Exposure starts 2 hours post-plating by adding 10 ul of the working solution to 90 ul of media in the wells for a 1/10 dilution. Forty-eight hours after chemical treatment cells are fixed by direct addition of 100 ul of warm (37C) Dulbecco's phosphate buffered saline (DPBS) fixative solution containing 8% paraformaldehyde, 8% sucrose, and 0.1% of 3 mg/ml Hoechst 33342 into each well. Primary antibodies are prepared by dilution in Immunocytochemical Staining Buffer (ISB), 10X Dulbecco's PBS, 0.1% Saponin, 5% Bovine Serum Albumin, 0.5% NaN3 (Sodium Azide) and betaIII-tubulin (rabbit anti-betaIII-tubulin, 1:800) followed by Alexa Fluor-488 secondary (1:500) to label neuronal cell bodies and neurites. A Cellomics ArrayScan VTi HCS Reader is used for automated image acquisition and analysis of neurite outgrowth.

Compound	outcome	AC50
CC(C)COC(=O)c1ccccc1C(=O)OCC(C)C	inactive	–
COP(=S)(OC)SCN1C(=O)c2ccccc2C1=O	inactive	–
[O-][Cl+]O	inactive	–
CCC[CH2][Sn]([Cl])([CH2]CCC)[CH2]CCC	–	0.079 µM (active)
ClC1=C(Cl)C2(Cl)C3C(Cl)C=CC3C1(Cl)C2(Cl)Cl (stereo not drawn)	–	26.5 µM (active)
CCCCOC(=O)c1ccccc1C(=O)OCc1ccccc1	inactive	–
CN(C)[C@@H]1C(=O)C(C(N)=O)=C(O)[C@@]2(O)C(=O)C3=C(O)c4c(O)cccc4[C@@](C)(O)[C@H]3C[C@@H]12	inactive	–
CNC(=O)Oc1cccc2c1OC(C)(C)C2	inactive	–
COC(=O)Nc1nc2ccccc2[nH]1	inactive	–

assay: CCTE_Mundy_HCI_Cortical_NOG_BPCount: CCTE's Neurite Outgrowth Assay in rat cortical cells for Branch Point Count, Mundy Lab (AID 2284237; active means hit-call score of the fitted dose curve at least 0.9, where 1 is the maximum; inactive means score below 0.9;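 on AC50: branch points counted about two days after chemical exposure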)
Procedure, shortened: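 Measured 50.33 h after dosing, this morphology endpoint uses rat primary cortical cultures labelled for betaIII-tubulin. Branch points are quantified by high-content imaging, with DMSO as negative control and baseline.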

Compound	outcome	AC50
Nc1cc(Cl)cc(C(=O)O)c1Cl	inactive	–
CC(C)(C)C(O)(CCc1ccc(Cl)cc1)Cn1cncn1 (stereo not drawn)	–	0.162 µM (active)
CC(C)COC(=O)c1ccccc1C(=O)OCC(C)C	inactive	–
COP(=S)(OC)SCN1C(=O)c2ccccc2C1=O	inactive	–
[O-][Cl+]O	inactive	–
CCC[CH2][Sn]([Cl])([CH2]CCC)[CH2]CCC	–	0.0886 µM (active)
OCCOCCO	inactive	–
ClC1=C(Cl)C2(Cl)C3C(Cl)C=CC3C1(Cl)C2(Cl)Cl (stereo not drawn)	–	12.2 µM (active)
CCCCOC(=O)c1ccccc1C(=O)OCc1ccccc1	inactive	–
CN(C)[C@@H]1C(=O)C(C(N)=O)=C(O)[C@@]2(O)C(=O)C3=C(O)c4c(O)cccc4[C@@](C)(O)[C@H]3C[C@@H]12	inactive	–
CNC(=O)Oc1cccc2c1OC(C)(C)C2	inactive	–
COC(=O)Nc1nc2ccccc2[nH]1	–	3.98 µM (active)

assay: CCTE_Mundy_HCI_hNP1_Casp3_7: CCTE's Caspase-Glo 3/7 Assay in human neuroprogenitor cells for Apoptosis, Mundy Lab (AID 2284240; active means hit-call score of the fitted dose curve at least 0.9, where 1 is the maximum; inactive means score below 0.9)
Procedure, shortened: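 Luminescent caspase-3/7 readout, 26.5 h post-dose, in human neural progenitor cells from WA09 embryonic stem cells. Cells grew 40–44 h at 37 °C, 5% CO2 before chemical addition. Activity analysed as signal increase over DMSO baseline.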

Compound	outcome	AC50
Nc1cc(Cl)cc(C(=O)O)c1Cl	inactive	–
CC(C)(C)C(O)(CCc1ccc(Cl)cc1)Cn1cncn1 (stereo not drawn)	–	9.92 µM (active)
CC(C)COC(=O)c1ccccc1C(=O)OCC(C)C	inactive	–
COP(=S)(OC)SCN1C(=O)c2ccccc2C1=O	inactive	–
[O-][Cl+]O	inactive	–
CCC[CH2][Sn]([Cl])([CH2]CCC)[CH2]CCC	–	4.18 µM (active)
OCCOCCO	inactive	–
ClC1=C(Cl)C2(Cl)C3C(Cl)C=CC3C1(Cl)C2(Cl)Cl (stereo not drawn)	–	90.2 µM (active)
CCCCOC(=O)c1ccccc1C(=O)OCc1ccccc1	inactive	–
CN(C)[C@@H]1C(=O)C(C(N)=O)=C(O)[C@@]2(O)C(=O)C3=C(O)c4c(O)cccc4[C@@](C)(O)[C@H]3C[C@@H]12	inactive	–
CNC(=O)Oc1cccc2c1OC(C)(C)C2	inactive	–
COC(=O)Nc1nc2ccccc2[nH]1	–	6.5 µM (active)

assay: CCTE_Mundy_HCI_hNP1_CellTiter: CCTE's Cell Titer-Glo 2 Assay in human neuroprogenitor cells for Viability, Mundy Lab (AID 2284241);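 on AC50: a hit is a drop in ATP luminescence versus DMSO meaning reduced viability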
Procedure, shortened: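 Viability read as luminescent ATP content (CellTiter-Glo, 30 min room temperature) twenty-four hours after dosing, relative to DMSO. Cells: WA09-derived hNP1 neuroprogenitors on poly-L-ornithine/laminin, plated 40 to 44 hours before chemical.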

Compound	outcome	AC50
Nc1cc(Cl)cc(C(=O)O)c1Cl	inactive	–
CC(C)(C)C(O)(CCc1ccc(Cl)cc1)Cn1cncn1 (stereo not drawn)	inactive	–
CC(C)COC(=O)c1ccccc1C(=O)OCC(C)C	inactive	–
COP(=S)(OC)SCN1C(=O)c2ccccc2C1=O	inactive	–
[O-][Cl+]O	inactive	–
CCC[CH2][Sn]([Cl])([CH2]CCC)[CH2]CCC	–	0.335 µM (active)
OCCOCCO	inactive	–
ClC1=C(Cl)C2(Cl)C3C(Cl)C=CC3C1(Cl)C2(Cl)Cl (stereo not drawn)	–	13.4 µM (active)
CN(C)[C@@H]1C(=O)C(C(N)=O)=C(O)[C@@]2(O)C(=O)C3=C(O)c4c(O)cccc4[C@@](C)(O)[C@H]3C[C@@H]12	inactive	–
CNC(=O)Oc1cccc2c1OC(C)(C)C2	inactive	–
COC(=O)Nc1nc2ccccc2[nH]1	–	9.91 µM (active)

Reference: PubChem BioAssay (EPA / NIEHS)
